Data on 73 compounds can be found in the antibiotic and cytotoxicity screens of Wong et al. (2023).

The campaign covered roughly 39,000 compounds. About 500 (1.3%) were called active. For the sample, actives were picked, then their nearest neighbours and some compounds at random.

In the test the test system is S. aureus RN4220. The test is described as follows: growth inhibition call (relative growth <= 0.2). The following applies: 50 µM.
`C[C@@H]1CCCCO[C@@H](CN(C)C(=O)C2CCCCC2)[C@@H](C)CN([C@H](C)CO)C(=O)c2cc(NC(=O)C3CCCCC3)ccc2O1`: the growth inhibition call was “inactive”.
With `CC(C)NC(=O)N(C)C[C@@H]1OCCCC[C@@H](C)Oc2ccc(NS(=O)(=O)c3cn(C)cn3)cc2C(=O)N([C@H](C)CO)C[C@H]1C`, the growth inhibition call was “inactive”.
For the compound `N#CCN1CCSCC1`, the growth inhibition call is “inactive”.
For `NC(=O)N1C(=O)[C@H]2[C@H](C1=O)[C@H]1C=C(c3ccc(CO)cc3)[C@@H]2[C@@H](C2CC2)N1Cc1cc2c(cc1Br)OCO2` the value was “inactive”; for `O=C(C[C@@H]1CC[C@@H]2[C@H](COC[C@H](O)CN2C(=O)Nc2cccc(Cl)c2)O1)NCCCN1CCOCC1`, “active”; for `CC(C)(C)OC(=O)C[C@@H]1CC=CC[C@@H](CC(=O)NCCO)C(=O)N[C@@H](Cc2ccccc2)COC1=O`, “inactive”.
For the compound `C[C@H](CO)N1C[C@H](C)[C@H](CN(C)C(=O)Nc2ccc(F)cc2)Oc2c(NC(=O)Nc3ccc(C(F)(F)F)cc3)cccc2C1=O`, the growth inhibition call was “active”.
Under `COC(=O)c1nc[nH]c1C(=O)OC` stands “inactive”; under `C[C@H](CO)N1C[C@H](C)[C@@H](CN(C)C(=O)Nc2ccc3c(c2)OCO3)OCCCC[C@H](C)Oc2ccc(NC(=O)Nc3ccc(F)cc3)cc2C1=O`, “inactive”; under `Cc1ccc2sc(N(CCCN(C)C)C(=O)c3ccc(S(=O)(=O)N(C)Cc4ccccc4)cc3)nc2c1C`, “inactive”.
In the case of `COc1cccc(OC)c1C(=O)NCCCO`, the growth inhibition call was “inactive”.
Under `C[C@@H]1CN([C@@H](C)CO)C(=O)c2c(c3ccccc3n2C)-c2ccccc2CO[C@H]1CN(C)Cc1ccc(C(=O)O)cc1` stands “inactive”.
Consider `COc1cccc(C#Cc2cnc3c(c2)C(=O)N([C@@H](C)CO)C[C@@H](C)[C@@H](CN(C)C(=O)C2CCOCC2)O3)c1`, for which the growth inhibition call is “inactive”.
For `CC1(C)S[C@@H]2[C@H](NC(=O)[C@H](N)c3ccc(O)cc3)C(=O)N2[C@H]1C(=O)O`, the growth inhibition call was “active”.
Take `O=c1[nH]cccc1F`: the growth inhibition call was “inactive”.
Turning to `CCS(=O)(=O)Nc1ccc2c(c1)C(=O)N(C)[C@H]1CC[C@@H](CC(=O)N3CCN(C)CC3)O[C@@H]1CO2`, the growth inhibition call was “inactive”.
For `COc1cccc(C(=O)Nc2ccc3c(c2)C(=O)N(C)[C@@H]2CC[C@H](CC(=O)NCC4CC4)O[C@@H]2CO3)c1`, the growth inhibition call was “inactive”.
For the compound `O=C(C[C@@H]1CC[C@H]2[C@@H](COC[C@H](O)CN2C(=O)Nc2ccc(C(F)(F)F)cc2)O1)NCCc1ccncc1`, the growth inhibition call was “active”.
Consider `O=C(C[C@@H]1CC[C@@H]2[C@H](COC[C@H](O)CN2C(=O)Nc2cccc(F)c2)O1)NCCCN1CCOCC1`, for which the growth inhibition call was “inactive”.
Turning to `CC1=C(/C=C/C(C)=C/C=C/C(C)=C/C=C/C=C(C)/C=C/C=C(C)/C=C/C2=C(C)CCCC2(C)C)C(C)(C)CCC1`, the growth inhibition call is “inactive”.
As for `O=C(C[C@@H]1CC[C@H]2[C@@H](COC[C@H](O)CN2S(=O)(=O)c2ccc(Cl)cc2)O1)NCC1CCCCC1`, the growth inhibition call was “inactive”.
Take `C[C@@H]1CN([C@H](C)CO)C(=O)c2cc(NC(=O)Nc3ccccc3)ccc2O[C@@H](C)CCCCO[C@@H]1CN(C)Cc1ccccc1`: the growth inhibition call was “inactive”.
For `O=C(/C=c1/nc2c([nH]c1=O)=NON2)c1ccccc1`, the growth inhibition call was “active”.
For the compound `Nc1nc(/C(=N/O)C(=O)N[C@@H]2C(=O)N3C(C(=O)O)=C(/C=C4\CCN([C@@H]5CCNC5)C4=O)CS[C@H]23)ns1`, the growth inhibition call is “inactive”.
Under `CN1C(=O)c2cc(NC(=O)c3cccs3)ccc2OC[C@@H]2O[C@@H](CC(=O)NCCN3CCCCC3)CC[C@@H]21` stands “inactive”; under `O=C(Nc1ccc(Br)cc1)c1ccc(N2C(=O)c3ccc(C(=O)Nc4ccc(Br)cc4)cc3C2=O)cc1`, “inactive”; under `C[C@H]1CN([C@@H](C)CO)C(=O)c2cc(NS(C)(=O)=O)ccc2O[C@H]1CN(C)C(=O)NC1CCCCC1`, “inactive”.
With `CC(=O)C1C(=O)C=C(C)OC1=O` (stereo not drawn), the growth inhibition call is “inactive”.
Under `Cc1noc(C)c1NC(=O)Nc1ccc2c(c1)C(=O)N([C@H](C)CO)C[C@@H](C)[C@H](CN(C)S(=O)(=O)c1cn(C)cn1)O2` stands “inactive”; under `O=C1OCCN/C1=C/C(=O)c1ccccc1`, “inactive”.
With `CS(=O)(=O)N1[C@@H]2c3ccc(-c4cccc(F)c4)c(=O)n3C[C@H]1[C@H](CO)[C@H]2C(=O)N1CCOCC1`, the growth inhibition call is “inactive”.
As for `C[C@@H]1CN([C@H](C)CO)C(=O)c2cc(NC(=O)C3CC3)ccc2O[C@@H]1CN(C)Cc1ccc(-c2ccccc2)cc1`, the growth inhibition call is “inactive”.
Turning to `O=C(O)c1ccccc1-c1c2cc(I)c(=O)c(I)c-2oc2c(I)c(O)c(I)cc12`, the growth inhibition call is “active”.
As for `C#CCOc1ccc(-c2c(C(=O)NC3CCCCC3)oc(OC)c2S(=O)(=O)c2ccc(Cl)cc2)cc1`, the growth inhibition call was “inactive”.
As for `CCOc1nc2cccc(C(=O)OC(C)OC(=O)OC3CCCCC3)c2n1Cc1ccc(-c2ccccc2-c2nnn[nH]2)cc1` (stereo not drawn), the growth inhibition call was “inactive”.
Take `COc1cccc(NC(=O)N[C@@H]2CC[C@@H](CC(=O)N3CCN(C)CC3)O[C@@H]2CO)c1`: the growth inhibition call is “inactive”.
As to `O=C(C[C@H]1CC[C@H]2[C@@H](COC[C@@H](O)CN2C(=O)Nc2cccc(Cl)c2)O1)NCc1ccccc1F`, the growth inhibition call is “inactive”.
For the compound `COCCOC(=O)N1C(=O)[C@@]2(c3cc(C#CCC(C(=O)OC)C(=O)OC)ccc31)[C@H](C(=O)N1CCCCCCC1)[C@H]1C(=O)O[C@H](c3ccccc3)[C@H](c3ccccc3)N1[C@@H]2c1ccc(OCCO)cc1`, the growth inhibition call is “inactive”.
On to `COC1=C2C[C@H](C)C[C@H](OC)[C@@H](O)[C@H](C)/C=C(\C)[C@H](OC(N)=O)[C@H](OC)/C=C/C=C(\C)C(=O)NC(=CC1=O)C2=O`, for which the growth inhibition call is “inactive”.
For `O=C(C[C@H]1CC[C@@H]2[C@H](COC[C@H](O)CN2C(=O)Nc2cccc(Cl)c2)O1)NCc1ccccc1F` the value was “inactive”; for `COc1ccc2c3c(n(c2c1)C)[C@H](CO)N(Cc1cc(cc(c1)OC)OC)C[C@]13CN(C1)C(=O)NC(C)C`, “inactive”.
Consider `CC[C@H]1OC(=O)[C@H](C)[C@@H](O[C@H]2C[C@@](C)(OC)[C@@H](O)[C@H](C)O2)[C@@H](C)[C@@H](O[C@H]2O[C@H](C)C[C@H](N(C)C)[C@H]2O)[C@](C)(O)C[C@@H](C)C(=O)[C@H](C)[C@@H](O)[C@]1(C)O`, for which the growth inhibition call is “active”.
Regarding `COc1ccc(NC(=O)N(C)C[C@H]2Oc3ccc(NS(=O)(=O)c4c(C)noc4C)cc3CC(=O)N([C@@H](C)CO)C[C@@H]2C)cc1`, the growth inhibition call was “inactive”.
With `O=C(C[C@@H]1C=C[C@@H](NC(=O)Nc2ccc3c(c2)OCO3)[C@H](CO)O1)NCCCN1CCOCC1`, the growth inhibition call was “inactive”.
Turning to `N#C[C@H](N)c1ccc(Cl)cc1`, the growth inhibition call was “inactive”.
Take `CC(C)C[C@H]1NC(=O)[C@@H](CCCN)NC(=O)[C@H](C(C)C)NC(=O)[C@H]2CCCN2C(=O)[C@@H](Cc2ccccc2)NC(=O)[C@@H](CC(C)C)NC(=O)[C@@H](CCCN)NC(=O)[C@H](C(C)C)NC(=O)[C@H]2CCCN2C(=O)[C@@H](Cc2ccccc2)NC1=O`: the growth inhibition call is “inactive”.
For `C[C@H](CO)N1C[C@H](C)[C@@H](CN(C)C(=O)Nc2ccc3c(c2)OCCO3)OCc2cn(nn2)CCCC1=O` the value was “inactive”.
For `CSCC[C@H](NC(=O)[C@H](Cc1c[nH]c2ccccc12)NC(=O)CNC(=O)[C@@H](NC(=O)[C@H](Cc1ccc(OS(=O)(=O)O)cc1)NC(=O)[C@H](CC(=O)O)NC(=O)[C@H](CCC(N)=O)NC(=O)[C@@H]1CCC(=O)N1)[C@@H](C)O)C(=O)N[C@@H](CC(=O)O)C(=O)N[C@@H](Cc1ccccc1)C(N)=O` the value was “inactive”; for `C[C@@H]1CN([C@H](C)CO)C(=O)c2cc(NS(=O)(=O)c3cccs3)ccc2O[C@@H](C)CCCCO[C@@H]1CN(C)S(=O)(=O)c1ccc(Cl)cc1`, “inactive”; for `C[C@H]1CN([C@@H](C)CO)C(=O)Cc2cc(NC(=O)CCC(F)(F)F)ccc2O[C@H]1CN(C)S(=O)(=O)c1cn(C)cn1`, “inactive”.
`Cn1cc(S(=O)(=O)N2CCN(c3ccc(F)cc3)CC2)c(=O)n(C)c1=O`: the growth inhibition call is “inactive”.
For the compound `CC(C)NC(=O)N(C)C[C@H]1Oc2ccc(NS(=O)(=O)c3ccc(F)cc3)cc2CC(=O)N([C@H](C)CO)C[C@H]1C`, the growth inhibition call is “inactive”.
On to `C[C@H]1c2cccc(O)c2C(=O)C2=C(O)[C@]3(O)C(=O)[C@@H](C(N)=O)C(=O)[C@@H](N(C)C)[C@@H]3[C@@H](O)[C@@H]21`, for which the growth inhibition call was “active”.
As for `C[C@@H]1CN([C@@H](C)CO)C(=O)Cc2cc(NC(=O)C3CC3)ccc2O[C@@H]1CN(C)C(=O)Nc1ccc2c(c1)OCO2`, the growth inhibition call was “inactive”.
Consider `CO[C@H]1CN(C)C(=O)c2cc(NC(=O)Nc3ccccc3)ccc2OC[C@H](C)N(C(=O)CN(C)C)C[C@@H]1C`, for which the growth inhibition call is “inactive”.
For `Nc1ccc(/C=C/C(=O)NCc2cc3cc(-c4ccc(C(=O)N5CCC(F)(F)CC5)cc4)cc(-c4ccc(F)cc4)c3o2)cn1`, the growth inhibition call was “inactive”.
Consider `Cc1cc(C(=O)Nc2cccc3c2O[C@@H](CN(C)Cc2ccncc2)[C@@H](C)CN([C@@H](C)CO)C3=O)n(C)n1`, for which the growth inhibition call was “inactive”.
With `C[C@@H]1CCCCO[C@@H](CN(C)C(=O)c2ccccc2)[C@@H](C)CN([C@H](C)CO)C(=O)c2cc(NC(=O)CCCCCC(=O)Nc3ccccc3N)ccc2O1`, the growth inhibition call was “inactive”.
In the case of `C[C@@H]1CN([C@@H](C)CO)C(=O)c2cccc(NC(=O)Nc3ccc(C(F)(F)F)cc3)c2O[C@H]1CN(C)C(=O)Nc1ccc2c(c1)OCO2`, the growth inhibition call was “inactive”.
On to `CC(C)NC(=O)N(C)C[C@@H]1Oc2ccc(NC(=O)CCCN(C)C)cc2CC(=O)N([C@@H](C)CO)C[C@H]1C`, for which the growth inhibition call was “inactive”.
For `C[C@@H]1CN([C@H](C)CO)C(=O)c2cc(NC(=O)C3CCCCC3)ccc2O[C@@H](C)CCCCO[C@@H]1CN(C)C(=O)Nc1ccccc1` the value was “inactive”; for `C[C@@H]1CN([C@@H](C)CO)S(=O)(=O)c2ccc(C#Cc3ccncc3)cc2O[C@H]1CN(C)C(=O)C1CCOCC1`, “inactive”; for `O=c1[nH]c2ccsc2c(=O)n1CCO`, “inactive”.
Regarding `Cc1cccc(OC[C@@H](O)CN)c1`, the growth inhibition call was “inactive”.
In the case of `C[C@H](CO)N1C[C@H](C)[C@H](CN(C)Cc2ccccc2)Oc2ccc(NC(=O)Nc3ccc(C(F)(F)F)cc3)cc2C1=O`, the growth inhibition call is “active”.
For `CC1(C)S[C@H]2[C@@H](NC(=O)[C@@H](NC(=O)N3CCN(S(C)(=O)=O)C3=O)c3ccccc3)C(=O)N2[C@@H]1C(=O)O` the value was “active”.
As for `Oc1ccc(O)cc1`, the growth inhibition call is “inactive”.
Take `C[C@@H]1CN([C@@H](C)CO)C(=O)c2cc(C#CC3(O)CCCC3)cnc2O[C@@H]1CN(C)S(=O)(=O)c1ccc(F)cc1`: the growth inhibition call is “inactive”.
For the compound `NCc1cn(-c2ccccc2)nc1C12CC3CC(CC(C3)C1)C2`, the growth inhibition call is “active”.
Regarding `O=C(O)c1ccccc1-c1ccco1`, the growth inhibition call was “inactive”.
Consider `CO[C@@H]1CN(C)C(=O)c2ccc(NC(=O)C3CCOCC3)cc2OC[C@@H](C)N(C(=O)Nc2ccc(C(F)(F)F)cc2)C[C@H]1C`, for which the growth inhibition call is “active”.
Under `O=C(C[C@@H]1CC[C@@H]2[C@H](COC[C@H](O)CN2C(=O)Nc2ccc(C(F)(F)F)cc2)O1)NCCc1ccncc1` stands “inactive”; under `C[n+]1ccn(C[C@@]2(C)[C@H](C(=O)O)N3C(=O)C[C@H]3S2(=O)=O)n1`, “active”.
